Results published in PubChem BioAssay (NCATS).
Inconclusive results are not listed. Calls of active or inactive are those of the source. Unless noted, calls follow the shape of the dose curve; as a rule, active = well fitted curve in the direction sought with a large enough effect; inconclusive = small, poorly fitted or top-dose-only effect, or another doubt; inactive = no such curve, though single readings can be large; an effect the other way counts as inactive or inconclusive.

Tests used:
[1] = NS1 protein of Zika virus - qHTS assay to identify small molecule inhibitors in human HEK 293 cells (AID 1347053);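 also: plate controls were infected untreated cells for no effect and uninfected cells for full effect; nearly all actives have a fitted effect of over 55% in size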
In short: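 HEK 293 cells pretreated with compound for 1 h, then infected with ZIKV MR766 (MOI 0.5) for 24 h at 37 C. NS1 detected by TR-FRET with two anti-NS1 antibodies; normalized to uninfected (0%) and infected (100%) wells.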

[2] = biological target: T1, Tyrosine-protein phosphatase non-receptor type substrate 1 (Homo sapiens) + Leukocyte surface antigen CD47 (Homo sapiens) (UniProt P78324+Q08722); assay: CD47-SIRPalpha protein protein interaction - LANCE assay qHTS validation (AID 1347057; active = well fitted curve in the direction sought with a large enough effect in the signal ratio, with a control signal flat, not every such curve was filed as active; the % refers to the signal ratio; also: 0% is about no effect)
T1 sequence (P78324 whole entry, looked up): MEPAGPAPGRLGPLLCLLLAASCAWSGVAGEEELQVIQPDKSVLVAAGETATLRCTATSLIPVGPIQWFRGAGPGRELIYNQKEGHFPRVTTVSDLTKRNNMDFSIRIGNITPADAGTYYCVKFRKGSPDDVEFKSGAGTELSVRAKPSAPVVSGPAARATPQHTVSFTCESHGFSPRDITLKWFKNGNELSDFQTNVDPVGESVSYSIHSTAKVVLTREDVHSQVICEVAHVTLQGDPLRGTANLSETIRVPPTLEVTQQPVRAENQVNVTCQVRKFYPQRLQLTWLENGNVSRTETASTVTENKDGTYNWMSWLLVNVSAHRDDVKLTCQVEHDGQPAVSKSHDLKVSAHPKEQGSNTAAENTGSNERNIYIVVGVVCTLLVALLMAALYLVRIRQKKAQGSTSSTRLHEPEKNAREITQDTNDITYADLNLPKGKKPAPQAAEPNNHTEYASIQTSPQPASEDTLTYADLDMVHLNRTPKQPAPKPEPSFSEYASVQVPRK
T1 sequence (Q08722 whole entry, looked up): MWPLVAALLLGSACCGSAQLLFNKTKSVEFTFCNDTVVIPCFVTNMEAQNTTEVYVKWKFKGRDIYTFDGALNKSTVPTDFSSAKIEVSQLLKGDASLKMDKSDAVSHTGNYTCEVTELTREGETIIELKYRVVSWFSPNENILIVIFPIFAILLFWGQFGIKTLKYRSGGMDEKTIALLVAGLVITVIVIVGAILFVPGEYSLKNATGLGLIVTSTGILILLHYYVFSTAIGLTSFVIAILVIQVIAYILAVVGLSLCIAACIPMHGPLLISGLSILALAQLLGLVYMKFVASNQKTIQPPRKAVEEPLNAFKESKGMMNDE
In short: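 First, His-tagged CD47 and Eu-labelled anti-His antibody met the compound for 30 min; next, site-specifically biotinylated SIRPalpha was added for 30 min; finally streptavidin-APC was added before reading the TR-FRET ratio.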

[3] = biological target: T1, Tyrosine-protein phosphatase non-receptor type substrate 1 (Homo sapiens) + Leukocyte surface antigen CD47 (Homo sapiens); assay: CD47-SIRPalpha protein protein interaction - HTRF assay qHTS validation (AID 1347058; active = well fitted curve in the direction sought with a large enough effect in the signal ratio, not every such curve was filed as active; the % refers to the signal ratio;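 also: recombinant soluble extracellular CD47 with His tag and biotinylated SIRPalpha domains; 0% is about no effect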)
In short: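 TR-FRET read (Ch1/Ch2 ratio) of soluble extracellular CD47 and Avi-biotinylated SIRPalpha domains in PBS pH 7.4 with 0.05% IGEPAL; 7-point compound titration. Sequential 30 min room-temperature steps; non-biotinylated SIRPalpha as control inhibitor.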

[4] = biological target: T1, Tyrosine-protein phosphatase non-receptor type substrate 1 (Homo sapiens) + Leukocyte surface antigen CD47 (Homo sapiens); assay: CD47-SIRPalpha protein protein interaction - Alpha assay qHTS validation (AID 1347059);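 also: bead proximity luminescence from CD47 binding SIRPalpha after compound preincubation with SIRPalpha; % is scaled to controls: 0 for no effect and ±100 for the full control effect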
In short: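 Biotinylated Avi-tagged SIRPalpha (25 nM) preincubated 30 min with compound, then His-tagged CD47 (12.5 nM) added 30 min; AlphaScreen with Ni-NTA acceptor and streptavidin donor beads. PBS pH 7.4, 0.05% IGEPAL, room temperature; 7-point titrations.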

[5] = biological target: Parathyroid hormone/parathyroid hormone-related peptide receptor (Homo sapiens) (UniProt Q03431); assay: qHTS for PTHR1 Agonists: Optimization Screen against the NCGC LOPAC library (AID 1347079);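 also: GloSensor cAMP luminescence in HEK-293 GP2 cells expressing human PTHR1 with IBMX; 0% is about no effect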
Parathyroid hormone/parathyroid hormone-related peptide receptor (Homo sapiens), sequence (Q03431 whole entry, looked up): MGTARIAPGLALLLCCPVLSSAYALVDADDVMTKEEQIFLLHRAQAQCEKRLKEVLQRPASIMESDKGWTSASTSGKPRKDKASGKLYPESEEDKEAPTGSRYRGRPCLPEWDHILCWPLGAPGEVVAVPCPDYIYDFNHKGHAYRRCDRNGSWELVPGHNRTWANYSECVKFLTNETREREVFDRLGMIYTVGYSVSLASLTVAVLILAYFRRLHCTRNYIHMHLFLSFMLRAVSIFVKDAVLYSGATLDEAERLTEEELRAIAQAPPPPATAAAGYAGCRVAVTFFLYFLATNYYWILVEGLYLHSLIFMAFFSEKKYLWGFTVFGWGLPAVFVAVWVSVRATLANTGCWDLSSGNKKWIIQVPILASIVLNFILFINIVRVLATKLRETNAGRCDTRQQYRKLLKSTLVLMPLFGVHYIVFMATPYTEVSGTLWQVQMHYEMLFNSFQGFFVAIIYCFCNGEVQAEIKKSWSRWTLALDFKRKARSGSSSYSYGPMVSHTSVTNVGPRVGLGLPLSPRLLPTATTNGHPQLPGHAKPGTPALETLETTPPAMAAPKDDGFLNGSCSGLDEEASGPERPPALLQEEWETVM
In short: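 Agonist readout: GloSensor cAMP luminescence, read after 15 min at room temperature. HEK-293-derived GP2 line carries PTHR1; compounds tested as a titration for 1 hr at 37C in presence of IBMX. M-PTH (1-15) served as control.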

[6] = biological target: N-terminal Xaa-Pro-Lys N-methyltransferase 1 (Homo sapiens) (UniProt Q9BV86); assay: qHTS Assay for Inhibitors of N-terminal methyltransferase 1 (NTMT1): LOPAC validation of the NTMT1 SAHH-coupled ThioGlo3 Assay (AID 1347143);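 also: SAH from peptide methylation measured as thiol fluorescence via SAHH coupling and ThioGlo3; % is scaled to controls: 0 for no effect and ±100 for the full control effect; nearly all actives have a fitted effect of over 70% in size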
N-terminal Xaa-Pro-Lys N-methyltransferase 1 (Homo sapiens), sequence (Q9BV86 whole entry, looked up): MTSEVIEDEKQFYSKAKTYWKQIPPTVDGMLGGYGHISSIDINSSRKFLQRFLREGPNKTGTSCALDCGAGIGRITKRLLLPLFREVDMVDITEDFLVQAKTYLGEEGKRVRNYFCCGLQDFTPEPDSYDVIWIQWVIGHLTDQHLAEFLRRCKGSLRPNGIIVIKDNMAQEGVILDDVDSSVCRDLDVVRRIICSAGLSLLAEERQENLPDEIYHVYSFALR
In short: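 Recombinant human NTMT1 (125nM) was pre-incubated 1 min at room temperature with compounds over a concentration range, then a mix of 100uM SAM, 10uM SAHH and 15uM ThioGlo3 (concentrations in added reagent) was added. ThioGlo3 fluorescence (ex 340/em 450nm) after 30 min was normalized to the initial reading.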

[7] = system: Zika virus NS2B-NS3 protease (unlinked); assay: Optimization of GU AMC qHTS for Zika virus inhibitors: Unlinked NS2B-NS3 protease assay (AID 1347151); also: nearly all actives have a fitted effect of over 80% in size; also: potency is read from the fitted curve at half-maximal effect
In short: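 In this qHTS, compounds acted on 25 nM unlinked Zika NS2B–NS3 in pH 8.0 Tris/Tween buffer. Cleavage of an AMC peptide ran 15 min at room temperature, to about 20% conversion.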

[8] = biological target: Lysine-specific demethylase 5B (Homo sapiens) (UniProt Q9UGL1); assay: Optimization screen for KDM5B Histone Demethylases FDH coupled qHTS against the LOPAC library (AID 1347166); details: KDM5B demethylation, FDH-coupled NADH fluorescence (FDH is formaldehyde dehydrogenase); at 57.5 µM (top of the series); also: 0% is about no effect
Lysine-specific demethylase 5B (Homo sapiens), sequence (Q9UGL1 whole entry, looked up): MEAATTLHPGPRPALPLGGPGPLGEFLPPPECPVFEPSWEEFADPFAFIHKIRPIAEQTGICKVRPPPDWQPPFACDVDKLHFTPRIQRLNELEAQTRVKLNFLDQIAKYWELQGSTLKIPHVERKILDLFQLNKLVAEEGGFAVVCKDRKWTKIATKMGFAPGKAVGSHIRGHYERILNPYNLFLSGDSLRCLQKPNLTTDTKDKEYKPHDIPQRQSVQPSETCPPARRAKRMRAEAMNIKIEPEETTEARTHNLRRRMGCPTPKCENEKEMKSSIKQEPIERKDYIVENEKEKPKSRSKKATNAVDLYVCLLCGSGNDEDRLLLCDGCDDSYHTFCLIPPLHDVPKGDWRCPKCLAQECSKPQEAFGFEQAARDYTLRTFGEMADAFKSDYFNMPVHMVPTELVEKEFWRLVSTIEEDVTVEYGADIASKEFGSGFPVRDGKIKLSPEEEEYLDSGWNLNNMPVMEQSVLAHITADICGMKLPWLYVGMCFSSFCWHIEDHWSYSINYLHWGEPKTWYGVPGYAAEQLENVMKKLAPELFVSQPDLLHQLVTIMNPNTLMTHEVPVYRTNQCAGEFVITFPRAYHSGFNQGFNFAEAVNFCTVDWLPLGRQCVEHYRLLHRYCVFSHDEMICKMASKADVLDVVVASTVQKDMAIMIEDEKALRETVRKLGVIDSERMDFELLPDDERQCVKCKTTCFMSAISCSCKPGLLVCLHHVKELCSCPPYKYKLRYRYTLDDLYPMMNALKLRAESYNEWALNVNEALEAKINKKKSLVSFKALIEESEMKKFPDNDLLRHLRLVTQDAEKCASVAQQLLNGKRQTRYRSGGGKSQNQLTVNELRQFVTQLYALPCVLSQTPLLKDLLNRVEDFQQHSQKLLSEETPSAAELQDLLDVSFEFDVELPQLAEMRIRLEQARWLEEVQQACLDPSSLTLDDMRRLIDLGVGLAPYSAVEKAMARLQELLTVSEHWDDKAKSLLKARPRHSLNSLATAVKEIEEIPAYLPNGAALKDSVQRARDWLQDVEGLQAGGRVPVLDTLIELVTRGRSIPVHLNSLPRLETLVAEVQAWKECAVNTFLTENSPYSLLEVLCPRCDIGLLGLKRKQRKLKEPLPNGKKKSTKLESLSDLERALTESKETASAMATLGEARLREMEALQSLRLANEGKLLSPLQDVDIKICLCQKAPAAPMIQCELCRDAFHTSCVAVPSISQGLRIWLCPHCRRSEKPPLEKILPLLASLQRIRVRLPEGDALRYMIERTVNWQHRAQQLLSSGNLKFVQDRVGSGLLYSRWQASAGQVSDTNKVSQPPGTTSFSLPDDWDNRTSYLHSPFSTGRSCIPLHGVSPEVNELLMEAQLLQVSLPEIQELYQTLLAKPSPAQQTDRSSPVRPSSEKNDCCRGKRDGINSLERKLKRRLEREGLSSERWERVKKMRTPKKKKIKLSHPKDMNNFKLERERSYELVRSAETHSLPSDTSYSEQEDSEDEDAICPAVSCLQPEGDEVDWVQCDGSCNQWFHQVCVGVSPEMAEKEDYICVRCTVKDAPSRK
In short: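 KDM5BDeltaAP (200nM final) preincubated 10 min with compound, then 12.5uM H3K4Me3, 25uM a-ketoglutarate, ascorbate, Fe(II), NAD+ and FDH added; 50mM HEPES pH 7.5, 0.01% Tween-20. NADH fluorescence (340/450 nm) change over 30 min, room temperature.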

[9] = system: Zika virus NS2B-NS3 protease; assay: Primary screen GU AMC qHTS for Zika virus inhibitors (AID 1347154);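 also: 0% = no-inhibitor control and -100% = no-enzyme control; nearly all actives have a fitted effect of over 70% in size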
In short: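 Unlinked Zika NS2B hydrophilic domain–NS3 protease complex at 25 nM in 10 mM Tris-HCl pH 8.0, 0.01% Tween 20, with an AMC peptide substrate. Fluorescence change (340/450 nm) over 15 min at room temperature, normalized to controls, fitted to 4-parameter Hill.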

[10] = Confirmatory screen NINDS Rhodamine qHTS for Zika virus inhibitors (AID 1347161); also: potency is read from the fitted curve at half-maximal effect; nearly all actives have a fitted effect of over 60% in size
In short: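 qHTS dose-response: 25 nM linked protease, pH 8.0 Tris/Tween buffer, cpd titration, 15 min RT preinc, 1.5 microM Rhod110 peptide, 15 min reaction (~15% conversion), Ex480/Em540; 4-parameter Hill fit.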

[11] = system: Zika virus NS2B-NS3 protease (linked); assay: 384 well plate NINDS AMC confirmatory qHTS for Zika virus inhibitors (AID 1347163); also: potency is read from the fitted curve at half-maximal effect; nearly all actives have a fitted effect of over 50% in size
In short: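 Linked NS2B-NS3 protease (final 5 nM, 30 nM or 60 nM) was preincubated with compounds (final up to 1 mM) for ~15 minutes. Ac-VKTGKR-AMC substrate (final 30 microM) then reacted for 25 minutes at room temperature in the dark. Fluorescence (ex 355/em 460 nm) was normalized to no-enzyme and no-inhibitor controls.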

[12] = system: Zika virus NS2B-NS3 protease (linked construct); assay: 384 well plate NINDS Rhodamine confirmatory qHTS for Zika virus inhibitors (AID 1347164); also: potency is read from the fitted curve at half-maximal effect; nearly all actives have a fitted effect of over 65% in size
In short: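 Cleavage of Ac-LKRR-Rhodamine 110 (10 microM final) by linked protease (final 5, 30 or 60 nM) was followed as fluorescence at 485/538 nm after 25 min, room temperature, dark. Compounds preincubated ~15 min.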

[13] = HepG2 cells viability qHTS for Zika virus inhibitors (AID 1347168); also: % is scaled to controls: 0 for no effect and ±100 for the full control effect
In short: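 Cells seeded at 2.5 x 10^5 cells/mL in DMEM with 4% FBS and attached overnight at 37 degrees C, then exposed to compound for 24 to 48 hours. Viability read as ATP content by CellTiter Glo luminescence.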

N=S(=O)(O)Cc1noc2ccccc12
inactive: Potency [1] | Potency [2] | outcome [3] | Potency [4] | Potency [5] | Potency [6] | Potency [7] | activity, negative = inhibition [8] 3.62%

NCC(O)(CS(=O)(=O)O)c1ccc(Cl)cc1 (stereo not drawn)
inactive: Potency [1] | Potency [2] | outcome [3] | Potency [4] | Potency [5] | Potency [6] | Potency [7] | activity, negative = inhibition [8] -2.36%

NC(=O)c1ccccc1
inactive: Potency [1] | Potency [2] | outcome [3] | Potency [4] | Potency [5] | Potency [6] | Potency [7] | activity, negative = inhibition [8] 0.361%

C#CC(N)CCC(=O)O (stereo not drawn)
inactive: Potency [1] | Potency [2] | outcome [3] | Potency [4] | Potency [5] | Potency [6] | Potency [7] | activity, negative = inhibition [8] -0.625%

NC(N)=[N+]1CCc2ccccc2C1
inactive: Potency [1] | Potency [2] | outcome [3] | Potency [4] | Potency [5] | Potency [6] | Potency [7] | activity, negative = inhibition [8] 2.33%

N[C@H](C(=O)O)[C@H](Cc1ccccc1)C(=O)O
inactive: Potency [1] | Potency [2] | outcome [3] | Potency [4] | Potency [5] | Potency [6] | Potency [7] | activity, negative = inhibition [8] -9.48%

Nc1ncnc2c1ncn2C1CCCC1
inactive: Potency [1] | Potency [2] | outcome [3] | Potency [4] | Potency [5] | Potency [6] | Potency [7] | activity, negative = inhibition [8] -3.1%

Cc1nc2c(OCc3ccccc3)cccn2c1CC#N
inactive: Potency [1] | Potency [2] | outcome [3] | Potency [4] | Potency [5] | Potency [6] | Potency [9] | activity, negative = inhibition [8] 0.134%

CCCC(=O)NCCc1c2n(c3ccc(OC)cc13)CCCc1ccccc1-2
active: Potency [7] 26.7 µM
inactive: Potency [1] | Potency [2] | outcome [3] | Potency [4] | Potency [5]

O=C(O)c1ccccc1Nc1cccc(OCc2ccc3ccccc3n2)c1
inactive: Potency [1] | Potency [2] | outcome [3] | Potency [4] | Potency [5] | Potency [9] | activity, negative = inhibition [8] -2.34% | outcome [13]
active: Potency [7] 29.9 µM | Potency [10] 3.49 µM | Potency [11] 158 µM | Potency [12] 63.1 µM

O=C1C2C=CC=CC2=NC(=S)N1CCN1CCC(=C(c2ccc(F)cc2)c2ccc(F)cc2)CC1 (stereo not drawn)
inactive: Potency [1] | Potency [2] | outcome [3] | Potency [4] | Potency [5] | Potency [6] | activity, negative = inhibition [8] -6.14%

Nc1ncnc2c1nc(Br)n2C1OC2COP(=O)(O)O[C@@H]2C1O (stereo partly drawn)
inactive: Potency [1] | Potency [2] | outcome [3] | Potency [4] | Potency [5] | Potency [6] | activity, negative = inhibition [8] -2.56%

NCCCNCCCCNCCCN
inactive: Potency [1] | Potency [2] | outcome [3] | Potency [4] | Potency [5] | Potency [7] | Potency [9]
